In PubChem BioAssay AID651965 (National Center for Advancing Translational Sciences (NCATS), 2013):
Hit rate of the full screen: of about 340,000 compounds, about 6,400 (1.9%) were called active. Roughly 4% stayed inconclusive and do not appear here. Many of the other results were omitted from the sample, so actives are more common in it than they were. Values without a mark were called inactive. The call rests on the fitted dose curve; in most records, active means well fitted falling curve with a large enough effect; inconclusive means small, poorly fitted or top-dose-only effect; inactive means no such curve, though single readings can be large or run the other way.

Biological target: ATP-dependent Clp protease proteolytic subunit (Bacillus subtilis (strain 168)) (UniProt P80244)
Sequence (P80244 whole entry, looked up): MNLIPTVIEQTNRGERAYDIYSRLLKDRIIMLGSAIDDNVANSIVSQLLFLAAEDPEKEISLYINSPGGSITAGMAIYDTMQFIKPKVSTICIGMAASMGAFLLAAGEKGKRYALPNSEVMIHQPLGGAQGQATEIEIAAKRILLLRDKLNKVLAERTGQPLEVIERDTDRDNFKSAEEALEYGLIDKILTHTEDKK
Test: qHTS Assay for Activators of ClpP; further: the source files actives as falling curves though it sought activators and does not explain the sign; nearly all actives have a fitted effect of over 65% in size
Details: purified B. subtilis ClpP, FRET peptide cleavage, 20 min; series mostly up to 57.5 µM; activity change, negative = active: at the top concentration
How it was run: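 Buffer: 100 mM Tris/HCl pH8, 100 mM KCl, 0.05% low protease BSA, 2.5% glycerol, 0.01% Tween-20. ClpP 10 microg/mL final; 20 min RT; delta FRET normalized to ADEP and DMSO controls.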
Potency means the concentration at half of the fitted maximal effect.

| Structure (SMILES) | activity change, negative = active [%] | Potency |
| --- | --- | --- |
| CCCCNC(=O)c1nc(C2CCN(S(=O)(=O)c3ccc(F)c(F)c3)CC2)oc1-c1cccc(C(F)(F)F)c1 | -16.5 | – |
| COC(=O)Cn1c(=NC(=O)CSCC(=O)Nc2cc(C)on2)sc2ccccc21 | -15.6 | – |
| COc1ccc(CCNC(=O)COc2ccc3c(c2)OCO3)cc1 | -0.812 | – |
| O=C(COC(=O)c1ccccc1)c1ccc2c(c1)OCCO2 | -1.68 | – |
| CCc1cccc(CC)c1NC(=S)Nc1ccc2cn[nH]c2c1 | -18.4 | – |
| Cc1cccnc1C(NC(=O)C1CCN(Cc2ccc(Cl)c(Cl)c2)CC1)c1ccc(Cl)cc1 (configuration not stated) | 0.951 | – |
| Cc1ccc2nc(-c3ccc(SCC(=O)Nc4cc(C)on4)nc3)[nH]c2c1 | – | 31.6 µM (active) |
| COc1cccc(C(O)c2nc(-c3ccc(C)c(C)c3)cs2)c1 (configuration not stated) | -3 | – |
| CCN(Cc1ccncc1)C(=S)Nc1ccccc1C | -1.5 | – |
| Cc1ccccc1S(=O)(=O)NC(=O)C1(C)CCN1C(=O)Cc1ccc(Cl)cc1Cl (configuration not stated) | -3.3 | – |
| O=c1[nH]c2ccccc2n1C1CCN(CCOc2ccccc2)CC1 | 1.5 | – |
| CN(C)Cc1cn(-c2ccccc2)nc1-c1ccccc1 | -5.99 | – |
| CCOc1ccc(S(=O)(=O)NCCC(=O)NCC2CCCO2)cc1 (configuration not stated) | -0.322 | – |
| CCOC(=O)N(C)c1c(CC)nc2c(OCc3ccccc3C(=O)OC)cccn12 | -2.46 | – |
| COc1ccc(OC)c(C(=O)c2ccc(Cl)cc2)c1 | -4.97 | – |
| CC(=O)Nc1cccc(-c2cc3nc(NCc4cccnc4)n(C)c(=O)c3s2)c1 | -19.5 | – |
| c1ccc(Cc2c(-c3ccco3)nc3c4ccccc4ccn23)cc1 | 4.55 | – |
| OC[C@H]1O[C@@H](c2nc(-c3nc(-c4ccc(F)cc4)no3)cs2)[C@H](O)[C@@H](O)[C@H]1O | -1.14 | – |
| Nc1ncnc2c1ncn2[C@@H]1O[C@H](C(=O)N2CCSC2)[C@@H](O)[C@H]1O | 0.957 | – |
| O=C(CCC1CCCN(C(=O)c2ccc(F)c(F)c2)C1)N1CCN(c2ccccn2)CC1 (configuration not stated) | – | 17.8 µM (active) |
| CCCCN(CCCNC(=O)c1cc(Nc2ccccc2OC)nc2ccccc12)c1ccccc1 | – | 17.8 µM (active) |
| Cc1ccc(-c2ccc(CN3C(C(C)C)C(=O)N(Cc4cn(CCC5OCCO5)nn4)CCS3(=O)=O)cc2)cc1 (configuration not stated) | -0.425 | – |
| COc1ccccc1-c1cc(NC(C)=O)c2ncc(-c3ccc(F)cc3)n2c1 | 4.69 | – |
| COCCCn1c(C(=O)NC2CCCCC2)cc2c(=O)n3cccc(C)c3nc21 | 3.95 | – |
| O=C(Nc1ccc(N2CCOCC2)cc1)c1cccc2c(-c3ccc(F)c(F)c3)coc12 | 24.2 | – |
| OCCNc1ncnc2oc(-c3ccco3)c(-c3ccco3)c12 | 4.8 | – |

| Structure (SMILES) | activity change, negative = active [%] | Potency |
| --- | --- | --- |
| CCOC(=O)C1=CCC2C(=O)N(Cc3ccccc3)C(=O)C12 (configuration not stated) | 1.34 | – |
| Cc1cccc(NC(=S)Nc2ccc3cn[nH]c3c2)c1 | – | 22.4 µM (active) |
| CCCCn1c(N)c(N(CCC(C)C)C(=O)c2ccc([N+](=O)[O-])o2)c(=O)[nH]c1=O | – | 3.16 µM (active) |
| Cc1ccc(OCC(=O)Nc2ccc(Cl)c(-c3nc4ccccc4[nH]3)c2)cc1C | 4.68 | – |
| [O-][n+]1onc2c1CCc1[nH]c(-c3ccccc3)nc1-2 | – | 28.2 µM (active) |
| O=c1c2[nH]c3ccc(Cl)cc3c2ncn1Cc1ccccn1 | -14.7 | – |
| CCOc1ccc2[nH]c(=O)c(C(c3nnnn3CCOC)N3CCOCC3)cc2c1 (configuration not stated) | – | 15.8 µM (active) |
| Cc1ccc(-c2ccc(=O)n(CC(=O)NCCCN3CCCCC3)n2)cc1 | – | 14.1 µM (active) |
| CCOC(=O)c1ccc(NC(=O)c2cc(=O)[nH]c3ccccc23)cc1 | -7.27 | – |
| Cc1ccccc1NC(=S)N(CCCN1CCOCC1)Cc1cccs1 | – | 28.2 µM (active) |
| COc1ccc(-c2csc(Nc3cccc(C)n3)n2)cc1OC | 2.08 | – |
| CCCCCCC1(C)NC(c2ccc3c(c2)OCO3)=CC(c2ccccc2O)N1 (configuration not stated) | -6.14 | – |
| C#CC(C)(C)NC(=O)c1cnc(-c2ccccc2)nc1-c1ccccc1 | -0.381 | – |
| ClC/C=C/C[n+]1ccccc1Cl | -7.68 | – |
| O=C(COC(=O)/C=C/c1ccc(Cl)cc1)NC1CCS(=O)(=O)C1 (configuration not stated) | -0.845 | – |
| CCCNC(=O)C1(C)CCN(C(=O)c2cc(F)ccc2C)C1 (configuration not stated) | 0.883 | – |
| CCSC1(SCC)N=C(N)C2(C#N)C(c3ccccc3)NC(C)=CC12C#N (configuration not stated) | – | 15.8 µM (active) |
| O=C(Nc1ccc([N+](=O)[O-])cc1)c1cnn2c1NC(=C1CC1)C=C2C(F)F | 1.47 | – |
| NC(c1ccccc1)c1csc(NC(=O)Nc2cccc(C(F)(F)F)c2)n1 (configuration not stated) | -2.47 | – |
| CC1=C(C(=O)Nc2cccc(C(=O)NCC(C)c3ccccc3)c2)SCCO1 (configuration not stated) | 0.0606 | – |
| O=C(NCCN1CCOCC1)c1cc(Sc2cccc(Cl)c2)nc2ccccc12 | -1.49 | – |
| FC(F)(F)c1cc(-c2ccco2)nc(NCc2ccc(Cl)cc2)n1 | – | 28.2 µM (active) |
| CC(Oc1ccccc1[N+](=O)[O-])C(=O)N/N=C/c1ccoc1 (configuration not stated) | -3.01 | – |
| OC(Cc1ccc2ccccc2n1)c1ccc(Cl)c(Cl)c1 (configuration not stated) | -2.58 | – |
| CSc1ccc(CNC(=O)C2(C)CCCN2C)cc1 (configuration not stated) | -1.05 | – |
| COc1ccc(C2=CC(c3ccccc3Cl)n3nc(-c4ccc(Cl)cc4)nc3N2)cc1 (configuration not stated) | -22.6 | – |
